In the supplement of paper PMC3334620:
Over roughly 33,000 sequences, “E-score (-0.5 to 0.5)” has its median near -0.056; the highest 2% begin near 0.38. Only a selection was taken, and the highest values are over-represented in it overall.

These sequences were tested against Stb4 (UniProt P50104) (assay: PBM E-score (8-mer binding enrichment) (E-score (-0.5 to 0.5)); higher = stronger / more preferred TF binding). Details: protein concentration: 200 nM; construct: GST-DNA-binding domain.
In short: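 The E-score, a modified Wilcoxon-Mann-Whitney statistic, was computed by the Universal PBM Analysis Suite for every ungapped eight-base word pooled with its reverse complement. Scans behind it were normalised with masliner after bound GST-tagged yeast transcription factors were detected with fluorescent anti-GST. The proteins, at about 100-200 nM, had been applied to universal all-10-mer Agilent arrays made double-stranded by primer extension.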

UniProt P50104, sequence (P50104 whole entry, the tested form may be a part): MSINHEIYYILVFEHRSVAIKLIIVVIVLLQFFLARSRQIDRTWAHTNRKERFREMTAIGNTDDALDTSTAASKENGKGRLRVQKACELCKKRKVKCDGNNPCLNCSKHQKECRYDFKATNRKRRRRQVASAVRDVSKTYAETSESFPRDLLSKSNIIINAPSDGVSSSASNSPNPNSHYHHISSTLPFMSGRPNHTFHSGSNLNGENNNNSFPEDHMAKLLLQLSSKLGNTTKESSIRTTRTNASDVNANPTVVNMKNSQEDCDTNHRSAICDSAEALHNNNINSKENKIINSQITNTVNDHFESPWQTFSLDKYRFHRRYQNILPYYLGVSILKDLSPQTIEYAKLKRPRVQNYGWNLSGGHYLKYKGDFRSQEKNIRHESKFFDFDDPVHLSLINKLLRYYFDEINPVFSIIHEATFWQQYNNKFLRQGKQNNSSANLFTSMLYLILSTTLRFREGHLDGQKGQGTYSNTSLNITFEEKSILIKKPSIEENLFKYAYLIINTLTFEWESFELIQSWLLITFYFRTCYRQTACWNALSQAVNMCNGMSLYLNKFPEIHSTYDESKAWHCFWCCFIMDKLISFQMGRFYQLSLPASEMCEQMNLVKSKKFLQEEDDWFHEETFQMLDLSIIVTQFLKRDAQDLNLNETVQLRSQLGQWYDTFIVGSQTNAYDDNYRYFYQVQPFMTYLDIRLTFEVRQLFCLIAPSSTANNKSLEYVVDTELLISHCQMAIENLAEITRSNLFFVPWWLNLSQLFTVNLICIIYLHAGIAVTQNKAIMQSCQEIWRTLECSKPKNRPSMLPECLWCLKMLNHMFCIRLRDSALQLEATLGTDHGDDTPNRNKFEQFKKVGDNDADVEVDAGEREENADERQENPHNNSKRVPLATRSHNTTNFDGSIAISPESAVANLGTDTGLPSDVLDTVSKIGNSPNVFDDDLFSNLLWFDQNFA

Row | Sequence | PBM E-score
1 | GATCAGGA | -0.029
2 | AACCGCCG | 0.22
3 | CCATCCGG | 0.332
4 | ACTCGGAA | 0.47
5 | AAATCCCG | 0.339
6 | AATCCCGT | 0.303
7 | TCATTGCA | -0.328
8 | ACTTGACA | -0.05
9 | CCGAGCCC | 0.444
10 | TCCGAAAA | 0.441
11 | GAAAAGTC | -0.011
12 | ATACCCGG | 0.391
13 | ATTCATCC | 0.202
14 | GCCATTCC | 0.127
15 | AAATTCGG | 0.389
16 | AATTCGGG | 0.39
17 | CCGAACGA | 0.379
18 | CACGGAAA | 0.352
19 | TATTCGAA | -0.2
20 | CCGAACTC | 0.374
21 | TACGAACA | -0.191
22 | ACGAACTA | -0.194

Row | Sequence | PBM E-score
23 | GGCACAAA | 0.104
24 | CCCCGAAG | 0.354
25 | CCCGGAAG | 0.417
26 | CTGAGAGC | -0.138
27 | CACGAAAA | -0.0798
28 | AGATAGTG | -0.0913
29 | ACCCCGAG | 0.333
30 | GCCTTCAA | -0.13
31 | AAATCCGT | 0.186
32 | AGATCGGA | 0.438
33 | GGCTCGAA | -0.0314
34 | CGATCGCC | 0.0955
35 | CCGAATAA | 0.381
36 | ATCCGGTA | 0.322
37 | CTTTCCAC | 0.0376
38 | GTGTGCAA | -0.127
39 | GTACCCTA | -0.206
40 | GTCGGAAA | 0.453
41 | ACATCACC | 0.0212
42 | ACCGGAGA | 0.187
43 | GTCAGCGA | -0.138
44 | CGGCGGAA | 0.408

Row | Sequence | PBM E-score
45 | ACGGCCAG | -0.124
46 | CCGCCGCA | 0.0672
47 | AGCCCGGA | 0.361
48 | GCTCGGAC | 0.391
49 | ACTCTCGG | 0.416
50 | GGGAACGA | 0.0562
51 | ATTATCTC | 0.0642
52 | ACGAGCGC | -0.0806
53 | CCCCGAAA | 0.34
54 | AGGAAGGA | -0.282
55 | GTTCGGAA | 0.474
56 | GGGCGGAA | 0.308
57 | CGTCTCAG | -0.235
58 | AGACAGCA | -0.0333
59 | CGTTGGAG | -0.232
60 | AGTGTGAT | -0.0318
61 | GCGAGTGA | -0.0567
62 | CATCCAAA | -0.2
63 | GTTTGCGA | -0.155
64 | CTACGAAG | -0.247
65 | ACCCCGAC | 0.248
66 | CATACCGA | 0.287

Row | Sequence | PBM E-score
67 | CAGGCACA | -0.178
68 | ATAAGCGA | 0.0555
69 | ACGAATTC | -0.192
70 | CGGATACA | 0.433
71 | ACTACCCA | -0.261
72 | ACCGAGAC | 0.357
73 | ACTCGGCC | 0.232
74 | AATCAATC | 0.055
75 | GGTGCCGA | 0.402
76 | CACCCGAG | 0.448
77 | CCTTCGCA | -0.236
78 | AACGGATT | 0.155
79 | CGGTAGGA | 0.136
80 | ACTGACCT | -0.2
81 | ACCTTCGT | -0.0808
82 | AACCATGT | 0.0503
83 | AAACCATA | -0.0199
84 | ACATCGGA | 0.346
85 | TCGGGTAA | 0.464
86 | TATGCCGA | 0.411
87 | GCGAGCGC | -0.103
88 | GGAGTATA | 0.235

Row | Sequence | PBM E-score
89 | CGACATTA | 0.187
90 | CCGGTCCC | 0.282
91 | AATTTGCC | 0.0997
92 | AATGAGAA | -0.0737
93 | ACATAATA | -0.153
94 | AGGAAGAA | -0.278
95 | GCGGATCA | 0.196
96 | ACCGAGGC | 0.302
97 | ACTAAGCG | -0.0604
98 | GCTTGCGA | -0.104
99 | CTCGGAAG | 0.48
100 | CACCATGG | -0.29
101 | AATGTCCC | 0.169
102 | CCGGAAGC | 0.395
103 | GATTGCTA | -0.122
104 | ACGAGAAG | -0.264
105 | ATCATCCA | -0.121
106 | GCAAGTGA | -0.0836
107 | AAGCTCGG | 0.439
108 | CGCGGAAC | 0.395
109 | GTGCCAAA | -0.0603
110 | TACCCGAA | 0.476
